{
  "source": "PubChem BioAssay (NCATS)",
  "note": "Results filed as inconclusive are left out. Active and inactive are the calls of the source. Calls come from the whole dose curve; as a rule, active = well fitted inhibition curve with a large enough effect; inconclusive = small, poorly fitted or top-dose-only effect; inactive = no such curve, though single readings can be large or run the other way. Potency is the fitted concentration of half-maximal effect.",
  "data": [
    {"assay": "BET inhibitor-based combinations targeting novel dependencies in MECOM-rearranged (r) AML: MV-4-11 cell line (AID 2202233); note: nearly all actives have a fitted effect of over 45% in size", "details": "MV-4-11 AML viability, CellTiter-Glo luminescence, 48 h; series mostly up to 46 µM; viability, % of control: at the top concentration", "from_the_text": "Ecotropic viral insertion site 1 (EVI1) is located on chromosome 3q26.2 as part of the MECOM (MDS and EVI1 complex) locus. Under normal hematopoiesis, EVI1 is a regulator of hematopoietic stem cell maintenance and self-renewal and EVI1 levels decrease as the cells differentiate. In approximately 5-10% of de novo acute myeloid leukemia (AML) EVI1 is aberrantly expressed, including Chromosomal inv(3)(q21;q26.2) or t(3;3)(q21;q26.2) alterations (MECOM-r) that account for about 50% of AML with EVI1 overexpression 31. AMLs with high levels of EVI1 have a poor prognosis and an overall survival time averaging between 10-14 months. EVI1 overexpression confers resistance in leukemia cells, highlighting the need to develop new targeted therapies for EVI1 overexpressing AMLs. Here, we performed an unbiased chemical drug screening by evaluating the single agent activity of a collection of 2,480 oncology-focused, approved and investigational drugs (NCATS Mechanism Interrogation Plates, MIPE v5.0) against a panel of seven AML cell lines. These included four MECOM-r cell-lines (AML-191, AML-194, UCSD-AML1 and HNT-34) and three non-MECOM-r AMLs (MV4-11, OCI-AML3 and SET-2). Exploiting the mechanistic redundancy built in the library, we identified target-level sensitivities in MECOM-r AML cells and relative activity as compared to other AML subtypes.\nA collection of 2480 mechanistically annotated dugs (MIPE v5.0) was used to screen four 3q26.2 rearranged AML cell lines and three non-3q26.2 rearranged AML cell lines. This library purposely exploits redundancy by including multiple inhibitors of key onco-targets, while simultaneously encompassing mechanistic diversity, targeting more than 800 distinct mechanisms of action. Briefly, cells were seeded in 5 uL of growth media using a Multidrop Combi dispenser into 1536 well white polystyrene tissue culture treated plates (Corning) at a density of 500cells/well. For each cell-line, for each of the 2480 drugs in MIPE v5.0 library, an 11-point dose curve was generated via a 1536 pin-tool. Plates were incubated for 48 hr at standard incubator conditions, covered by a stainless steel gasketed lid to prevent evaporation. Cell viability was determined by luminescence based, Cell Titer Glo assay (Promega). In detail, 3 uL of Cell Titer Glo were added to each well and plates were incubated at room temperature for 15 min with a stainless-steel lid in place. Luminescence readings were taken using a Viewlux (PerkinElmer) with a 2 s exposure time per plate. Compound dose-response curves were normalized to DMSO and empty well controls on each plate. Quantitative drug activity data from dose-response curves was determined utilizing area Under the Curve (AUC) and Z-transformed AUC (Z-AUC, a mean-centering transformation applied to each individual cell-line screened).", "values": [
      {"smiles": "CCN1CCN(C(=O)Cc2ccc(Nc3ncc(F)c(Nc4ccc(C(=O)Nc5ccccc5Cl)cc4)n3)cc2)CC1", "Potency": "1480 nM (active)"},
      {"smiles": "COC[C@H]1OC(=O)c2coc3c2[C@@]1(C)C1=C(C3=O)[C@@H]2CC[C@H](O)[C@@]2(C)C[C@H]1OC(C)=O", "Potency": "5900 nM (active)"},
      {"smiles": "CO[C@H]1CCC(O[C@H]2C[C@H]([C@]3(C)CC[C@]4(C[C@H](O)[C@@H](C)[C@@H]([C@@H](C)/C=C(\\C)C(=O)[C@H](C)C[C@H](C)C(=O)O)O4)O3)O[C@]3(O[C@@H]([C@H]4O[C@@](O)(CO)[C@H](C)C[C@@H]4C)C[C@@H]3C)[C@@H]2C)O[C@@H]1C", "note": "(stereo not given in full)", "Potency": "372 nM (active)"},
      {"smiles": "O=P1(NCCCl)OCCCN1CCCl", "note": "(stereo not given)", "viability, % of control": "120% (inactive)"},
      {"smiles": "COc1cc([C@@H]2c3cc4c(cc3[C@@H](O)C3COC(=O)C32)OCO4)cc(OC)c1O", "note": "(stereo not given in full)", "Potency": "372 nM (active)"},
      {"smiles": "Cn1c(CCCCCCC(=O)NO)nc2cc(N(CCCl)CCCl)ccc21", "Potency": "1480 nM (active)"},
      {"smiles": "COC1=C[C@@H]2[C@@H]3Cc4ccc(OC)c(O)c4[C@]2(CCN3C)CC1=O", "viability, % of control": "101% (inactive)"},
      {"smiles": "CN(C)c1cc2c(cc1Sc1nc3c(N)nccc3n1CCNCC(C)(C)C)OCO2", "Potency": "662 nM (active)"},
      {"smiles": "NC(=O)[C@@H](CC1CC1)[C@@H](CCC(F)(F)F)C(=O)N[C@H]1N=C(c2ccccc2)c2cccc(F)c2NC1=O", "viability, % of control": "108% (inactive)"},
      {"smiles": "COc1ccc2c(c[n+](C)c3c4cc5c(cc4ccc23)OCO5)c1OC", "Potency": "5250 nM (active)"},
      {"smiles": "CCOP(=O)(OCC)C(C)NC(=O)N(CCCl)N=O", "note": "(stereo not given)", "viability, % of control": "124% (inactive)"},
      {"smiles": "N[C@@H](Cc1ccc(N(CCCl)CCCl)cc1)C(=O)O", "Potency": "1480 nM (active)"},
      {"smiles": "Cc1cc(SCc2sc(-c3ccc(C(F)(F)F)c(F)c3)nc2C)ccc1OCC(=O)O", "Potency": "18600 nM (active)"},
      {"smiles": "CC1=C2C[C@H]3[C@@H](CC=C4C[C@@H](O)CC[C@@]43C)[C@@H]2CC[C@]12O[C@@H]1C[C@H](C)CN[C@H]1[C@H]2C", "viability, % of control": "99% (inactive)"},
      {"smiles": "C=C[C@H]1CN2CCC1C[C@@H]2[C@@H](O)c1ccnc2ccccc12", "note": "(stereo not given in full)", "Potency": "5900 nM (active)"},
      {"smiles": "O=C(Nc1ccncc1)C(=O)c1cn(Cc2ccc(Cl)cc2)c2ccccc12", "Potency": "296 nM (active)"},
      {"smiles": "CCN1C[C@]2(OC(=O)c3ccccc3NC(C)=O)CC[C@H](OC)[C@@]34[C@H]5CC6[C@@H](OC)C[C@](O)(C(C[C@@H]23)[C@@H]14)[C@@]5(O)[C@@H]6OC", "viability, % of control": "117% (inactive)"},
      {"smiles": "CO/C1=C/C(C)=C\\[C@@H](C)[C@@H](O)[C@@H](C)C/C(C)=C\\C=C/[C@H](OC)[C@@H]([C@@H](C)[C@@H](O)[C@H](C)[C@@]2(O)C[C@@H](O)[C@H](C)[C@@H](C(C)C)O2)OC1=O", "Potency": "98.6 nM (active)"},
      {"smiles": "C[C@]12CC[C@H]3[C@@H](CCC4=CC(=O)CC[C@@]43C)[C@H]1CC[C@H]2OC(=O)CCC1CCCC1", "viability, % of control": "97.5% (inactive)"},
      {"smiles": "O=C(Oc1ccc([N+](=O)[O-])cc1)N1CCC(C(O)(c2ccc3c(c2)OCO3)c2ccc3c(c2)OCO3)CC1", "viability, % of control": "85.4% (inactive)"},
      {"smiles": "C=C(C)[C@@H]1CCC(C)=C[C@H]1c1c(O)cc(CCCCC)cc1O", "Potency": "18600 nM (active)"},
      {"smiles": "O=c1[nH]c2ccc(Cl)cc2c(N[C@@H]2CN3CCC2CC3)c1-c1nc2ccccc2[nH]1", "Potency": "74.2 nM (active)"},
      {"smiles": "O=C(O)CNC(=O)C1C(=O)N(C2CCCCC2)C(=O)N(C2CCCCC2)C1=O", "viability, % of control": "91% (inactive)"},
      {"smiles": "CCCC[N+]1(C)[C@H]2CC(OC(=O)[C@H](CO)c3ccccc3)C[C@H]1[C@H]1O[C@H]12", "note": "(stereo not given in full)", "viability, % of control": "124% (inactive)"},
      {"smiles": "C[C@]12CC[C@H](O)CC1=CC[C@@H]1[C@@H]2CC[C@]2(C)C(=O)CC[C@@H]12", "viability, % of control": "101% (inactive)"},
      {"smiles": "COC(=O)[C@]12CCC(C)(C)C[C@H]1[C@H]1C(=O)C=C3[C@@]4(C)C=C(C#N)C(=O)C(C)(C)[C@@H]4CC[C@@]3(C)[C@]1(C)CC2", "Potency": "417 nM (active)"},
      {"smiles": "C/C1=C/C[C@@H](/C(C)=C/c2csc(C)n2)OC(=O)C[C@H](O)C(C)(C)C(=O)[C@H](C)[C@@H](O)[C@@H](C)CCC1", "Potency": "148 nM (active)"},
      {"smiles": "C[C@@H]1CN(Cc2ccc(F)cc2)CCN1C(=O)COc1ccc(Cl)cc1NC(N)=O", "Potency": "14800 nM (active)"},
      {"smiles": "COC(=O)[C@@H](N)CCCN=C(N)N[N+](=O)[O-]", "viability, % of control": "123% (inactive)"},
      {"smiles": "CN(C)CCN(C)CCc1ccc(Cl)c(Cl)c1", "viability, % of control": "122% (inactive)"},
      {"smiles": "CC1(C)CC(O)CC(C)(C)N1O", "viability, % of control": "108% (inactive)"},
      {"smiles": "CC1=C(O)C(=O)C=C2C1=CC=C1[C@@]2(C)CC[C@@]2(C)[C@@H]3C[C@](C)(C(=O)O)CC[C@]3(C)CC[C@]12C", "Potency": "662 nM (active)"},
      {"smiles": "CC(=O)O[C@@]12CO[C@@H]1C[C@H](O)[C@@]1(C)C(=O)[C@H](O)C3=C(C)[C@@H](O)C[C@@](O)([C@@H](OC(=O)c4ccccc4)[C@H]21)C3(C)C", "Potency": "23500 nM (active)"},
      {"smiles": "CC(C)[C@H]1C(=O)N[C@H](CO)Cc2c[nH]c3cccc(c23)N1C", "Potency": "1150 nM (active)"},
      {"smiles": "C[C@@H](C1CC[C@@]2(O)C3=CC(=O)[C@@H]4C[C@@H](O)[C@@H](O)C[C@]4(C)[C@H]3CC[C@]12C)[C@H](O)CCC(C)(C)O", "note": "(stereo not given in full)", "viability, % of control": "106% (inactive)"},
      {"smiles": "CN1CCN(c2ccc([N+](=O)[O-])c3no[n+]([O-])c23)CC1", "Potency": "14800 nM (active)"},
      {"smiles": "COC(=O)[C@@]12OC[C@]34[C@H]([C@@H](O)[C@@H]1O)[C@@]1(C)CC(=O)C(O)=C(C)[C@@H]1C[C@H]3OC(=O)[C@H](OC(=O)/C=C(\\C)C(C)C)[C@@H]24", "Potency": "3 nM (active)"},
      {"smiles": "C/C(=C\\c1csc(C)n1)[C@@H]1C[C@@H]2O[C@@H]2CCC[C@H](C)[C@H](O)[C@@H](C)C(=O)C(C)(C)[C@@H](O)CC(=O)O1", "Potency": "33.2 nM (active)"},
      {"smiles": "COc1cc2cc(c1Cl)N(C)C(=O)C[C@H](OC(=O)C(C)C)[C@]1(C)O[C@@H]1[C@H](C)[C@@H]1C[C@@](O)(NC(=O)O1)[C@H](OC)/C=C/C=C(\\C)C2", "viability, % of control": "3.34% (inactive)"},
      {"smiles": "CC(C)c1cccc(C(C)C)c1O", "viability, % of control": "121% (inactive)"}
    ]}
  ]
}
